Hit rate of the full screen: of about 310,000 compounds, about 1,500 (0.48%) were called active.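 How the source made its calls: active means binding more than 3 SD below its plate's average and above zero; inconclusive means below that plate limit but binding exactly zero; inactive means the rest.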 Shown is part of a subset that was picked to be rich in actives.
target: Desmoglein-3 (Homo sapiens) (UniProt P32926); assay: blockers of anti-DSG3 scFv binding – biochemical, bead-based, flow cytometry, scFv-GFP, primary screen (AID 588358); conditions: DSG3-coupled beads, at 10 µM, active compounds read low;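 further: hits lower antibody fragment binding to DSG3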
Sequence (P32926 whole entry, looked up, the tested form may be a part): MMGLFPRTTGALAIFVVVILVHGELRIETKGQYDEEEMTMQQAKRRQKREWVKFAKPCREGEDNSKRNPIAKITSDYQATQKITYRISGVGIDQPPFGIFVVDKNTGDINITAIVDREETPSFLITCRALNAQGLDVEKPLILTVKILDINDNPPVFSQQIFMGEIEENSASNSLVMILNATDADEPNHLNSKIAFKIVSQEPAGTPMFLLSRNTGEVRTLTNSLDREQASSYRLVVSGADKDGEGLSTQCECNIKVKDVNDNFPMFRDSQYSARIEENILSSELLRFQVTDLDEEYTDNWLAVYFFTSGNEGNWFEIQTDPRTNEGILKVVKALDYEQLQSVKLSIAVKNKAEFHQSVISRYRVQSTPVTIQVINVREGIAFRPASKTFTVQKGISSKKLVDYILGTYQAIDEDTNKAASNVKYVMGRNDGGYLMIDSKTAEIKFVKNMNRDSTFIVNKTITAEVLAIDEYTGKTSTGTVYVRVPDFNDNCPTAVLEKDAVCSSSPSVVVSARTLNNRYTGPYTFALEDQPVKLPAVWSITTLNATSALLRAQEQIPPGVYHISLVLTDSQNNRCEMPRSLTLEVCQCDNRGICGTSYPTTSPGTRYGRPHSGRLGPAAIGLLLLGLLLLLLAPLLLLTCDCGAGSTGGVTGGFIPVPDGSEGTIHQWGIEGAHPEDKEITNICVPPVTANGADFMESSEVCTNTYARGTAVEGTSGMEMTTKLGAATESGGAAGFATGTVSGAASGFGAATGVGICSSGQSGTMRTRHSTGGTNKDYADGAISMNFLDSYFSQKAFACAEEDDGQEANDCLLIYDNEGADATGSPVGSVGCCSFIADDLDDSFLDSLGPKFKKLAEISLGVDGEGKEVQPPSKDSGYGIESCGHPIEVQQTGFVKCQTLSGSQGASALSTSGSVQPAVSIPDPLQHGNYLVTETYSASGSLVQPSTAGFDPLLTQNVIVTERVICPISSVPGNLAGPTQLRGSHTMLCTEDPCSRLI

Binding (percent of control), inactive:
COc1ccc(S(=O)(=O)N2CCC(C(=O)NCCC(=O)NCCc3cccc(F)c3)CC2)cc1 99%
Cc1cccc(OCCNC(=O)CSc2ccc(C(F)(F)F)cc2[N+](=O)[O-])c1 114%
O=C(COC(=O)/C=C/c1ccc(Cl)cc1)NC1CCS(=O)(=O)C1 (configuration not stated) 107%
CCOc1ccc(CNC(=O)CCC(=O)N2CCSc3ccccc32)cc1 102%
COc1ncnc2c1ncn2CCCNCCN1CCOCC1 98%
O=C(NCC(=O)N1CCCC(C(F)(F)F)C1)c1ccccc1F (configuration not stated) 98.7%
COc1ccc(/C=C/C(=O)N2CCCC2)cc1OC 105%
O=C(O)c1ccccc1CSc1nc2ccccc2s1 116%
CN(CC(=O)Nc1ccc(N2CCOCC2)cc1)CC(=O)Nc1ccccc1[N+](=O)[O-] 116%
CC(C)c1cc(C(=O)N(C)C2CCCN(Cc3ccccc3F)C2)n(C)n1 (configuration not stated) 96.7%
CC(C)N=C1CCCC1C(=S)SSC(=S)C1CCCC1=NC(C)C (configuration not stated) 102%
CC1CCN(S(=O)(=O)c2ccc(S(=O)(=O)NCc3cccnc3)cc2)CC1 94.4%
CCOC(=O)c1c(S(=O)(=O)NCC(=O)Nc2ccc(C)cc2)c(C)n(C)c1C 97.8%
Nc1nc(SCC(=O)N2CCN(S(=O)(=O)c3ccc(Cl)cc3)CC2)n[nH]1 104%
O=C(CSc1ncn[nH]1)Nc1nc2c(F)c(F)c(F)cc2s1 94%
COc1ccc([C@H]2N[C@]3(CCCN(CC4CCCCC4)C3=O)[C@H]3C(=O)N(C)C(=O)[C@@H]23)cc1 106%
CCOC(=O)C(C(=O)c1ccccc1)C(c1ccccc1)c1nccc2ccccc12 (configuration not stated) 108%
CC(C)[C@H](NC(=O)c1ccccc1F)C(=O)Nc1cccc(S(=O)(=O)N2CCOCC2)c1 107%
O=C(NCC(F)(F)F)c1ccc(S(=O)(=O)NCCc2ccc3c(c2)OCCO3)cc1 97.1%
COc1ccc(NC(=O)CSc2ncnc3[nH]ncc23)cc1 106%
COC(=O)Cn1c(=NC(=O)CSCC(=O)Nc2cc(C)on2)sc2ccccc21 82.3%
Cc1ccc(NS(=O)(=O)c2ccc(-c3ccc(=O)[nH]n3)o2)c(C)c1 102%
Cc1ccc(-c2ccc(CN3C(C)C(=O)N(Cc4cn(CCC5OCCCO5)nn4)CCS3(=O)=O)cc2)cc1 (configuration not stated) 104%
C[C@@H]1CN([C@@H](C)CO)C(=O)CCCn2nncc2CO[C@H]1CN(C)Cc1ccc(C(F)(F)F)cc1 103%
CN1CCN(c2ccncc2S(=O)(=O)N2CCCC2)CC1 102%
COc1ccc(CCC(=O)N2CCN(S(=O)(=O)c3ccc(OC)cc3)CC2)cc1 96.6%
COc1cc(/C=N\NC(=O)c2nonc2N)c(OC)cc1Br 89.4%
Cc1cnc(C(=O)OCC(=O)Nc2ccc(Cl)cc2Cl)cn1 113%
COc1ccc(-c2noc(CCC(=O)N3CCN(c4cccc(C)c4)CC3)n2)cc1 98.6%
CCOC(=O)C1CCN(C(=O)c2ccc3c(=O)n4nc(Nc5ccccc5CC)sc4nc3c2)CC1 104%
Cc1ccc(S(=O)(=O)N2CCCCC2)cc1NC(=O)c1cccnc1 103%
CC(C)CNS(=O)(=O)c1ccc(C(=O)Nc2ccc3c(c2)OCO3)cc1 85.2%
COCCn1cnc2c1c(=O)n(Cc1ccc(Br)cc1)c(=O)n2Cc1ccccc1 125%
COCOCCn1cc(CN2CCS(=O)(=O)N(Cc3ccc(-c4cccc(N(C)C)c4)cc3)C(CC(C)C)C2=O)nn1 (configuration not stated) 101%
C=CC1=C(C(=O)O)N2C(=O)[C@@H](NC(=O)/C(=N/OCC(=O)O)c3csc(N)n3)[C@H]2SC1 68.8%
CCOC(=O)c1cc(-c2sc(NC(=O)c3ccccc3)nc2C)n(Cc2ccccc2)n1 101%
Cc1ccc(C=O)c([B-](F)(F)F)c1 103%
COc1ccccc1C(=O)NC(=S)Nc1ccc(N2CCOCC2)cc1 101%
O=C(NN=Cc1ccc([N+](=O)[O-])cc1)C1CC1 122%
Cc1ccc(-c2ccc(/C=N/NC(=O)CN3CCOCC3)o2)cc1[N+](=O)[O-] 101%
COc1ccc(NC(=O)CCCOc2ccc(C(C)=O)cc2)cc1S(=O)(=O)N1CCCCC1 109%
O=S1(=O)CCN(Cc2ccccc2)CC1 96.1%
Cc1cc(C)n(-c2ccc(C(=O)O)cc2[N+](=O)[O-])n1 102%
Cn1ncc([N+](=O)[O-])c1C(=O)Nc1cc(Cl)ccc1Cl 102%
O=C(CC(CC(=O)c1ccccc1)c1ccco1)c1ccccc1 99.4%
O=C(CSc1ccc([N+](=O)[O-])cn1)Nc1ccc(N2CCOCC2)cc1 96.9%

Binding (percent of control), active:
Cc1ccc(NC(=O)COc2coc(CN3CCc4ccccc4C3)cc2=O)cc1Cl 85.8%
O=C(COc1ccc(Cl)cc1)N1CCN(S(=O)(=O)c2ccc(Cl)cc2)CC1 66.4%
Cc1ccc(O/C=C2\OC(=O)c3ccccc32)cc1 80.4%
O=C(CSc1ccc(C(F)(F)F)cc1[N+](=O)[O-])NCCOc1ccccc1 87.7%
Cc1ccc2c(cnn2C(=O)CCC(=O)NC2CCCC2)c1 53%
CCC(=C/c1sc2ccc3ccccc3c2[n+]1C)/C=C1\Sc2ccc3ccccc3c2N1C 75%
O=C(CN1C(=O)c2ccc([N+](=O)[O-])cc2C1=O)Nc1nnc(C2CC2)s1 66.2%
Cc1cc(C)n(-c2ccc(Cl)c(C(=O)O)n2)n1 56.1%
CCOc1ccc(Cn2nnc(C(=O)Nc3ccc(OC)cc3OC)c2N)cc1 81.7%
CCN(CC)CCn1cnc2c1c(=O)[nH]c(=O)n2Cc1ccccc1 65.2%
N#Cc1ccc(COC(=O)Cn2nnc(-c3ccccc3)n2)cc1 -1.31%
